Reference: PubChem BioAssay
Records with an inconclusive call do not appear. Activity calls are given as the source filed them.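 Rule for the calls, unless noted: active = inhibition over a set limit, the all-compound mean plus 3 SD, in both replicate runs; inconclusive = over that limit in just one replicate run; inactive = at or under that limit in both runs.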

Tests used:
[1] = Her2 expression decrease, cell viability multiplex – SKBR3 breast tumor cells, AlphaScreen, ATP viability, primary screen (AID 461;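 active = Her2 level under about 52% in both replicate screens, with viability over 70% of control, limit read from the data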;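 for Her2 level: lower value means less Her2 protein in the cells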;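 for viability: percent of carrier control wells set as 100% viability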); settings: SKBR3 Her2 protein level, 18-24 h, measured here: SKBR3 viability, ATP luminescence, at 10 µM
[2] = target: Receptor tyrosine-protein kinase erbB-2 (Homo sapiens) (UniProt P04626); assay: as above; settings: 18-24 h, at 10 µM, stronger effect = lower value
Sequence of Receptor tyrosine-protein kinase erbB-2 (Homo sapiens) (P04626 whole entry, looked up): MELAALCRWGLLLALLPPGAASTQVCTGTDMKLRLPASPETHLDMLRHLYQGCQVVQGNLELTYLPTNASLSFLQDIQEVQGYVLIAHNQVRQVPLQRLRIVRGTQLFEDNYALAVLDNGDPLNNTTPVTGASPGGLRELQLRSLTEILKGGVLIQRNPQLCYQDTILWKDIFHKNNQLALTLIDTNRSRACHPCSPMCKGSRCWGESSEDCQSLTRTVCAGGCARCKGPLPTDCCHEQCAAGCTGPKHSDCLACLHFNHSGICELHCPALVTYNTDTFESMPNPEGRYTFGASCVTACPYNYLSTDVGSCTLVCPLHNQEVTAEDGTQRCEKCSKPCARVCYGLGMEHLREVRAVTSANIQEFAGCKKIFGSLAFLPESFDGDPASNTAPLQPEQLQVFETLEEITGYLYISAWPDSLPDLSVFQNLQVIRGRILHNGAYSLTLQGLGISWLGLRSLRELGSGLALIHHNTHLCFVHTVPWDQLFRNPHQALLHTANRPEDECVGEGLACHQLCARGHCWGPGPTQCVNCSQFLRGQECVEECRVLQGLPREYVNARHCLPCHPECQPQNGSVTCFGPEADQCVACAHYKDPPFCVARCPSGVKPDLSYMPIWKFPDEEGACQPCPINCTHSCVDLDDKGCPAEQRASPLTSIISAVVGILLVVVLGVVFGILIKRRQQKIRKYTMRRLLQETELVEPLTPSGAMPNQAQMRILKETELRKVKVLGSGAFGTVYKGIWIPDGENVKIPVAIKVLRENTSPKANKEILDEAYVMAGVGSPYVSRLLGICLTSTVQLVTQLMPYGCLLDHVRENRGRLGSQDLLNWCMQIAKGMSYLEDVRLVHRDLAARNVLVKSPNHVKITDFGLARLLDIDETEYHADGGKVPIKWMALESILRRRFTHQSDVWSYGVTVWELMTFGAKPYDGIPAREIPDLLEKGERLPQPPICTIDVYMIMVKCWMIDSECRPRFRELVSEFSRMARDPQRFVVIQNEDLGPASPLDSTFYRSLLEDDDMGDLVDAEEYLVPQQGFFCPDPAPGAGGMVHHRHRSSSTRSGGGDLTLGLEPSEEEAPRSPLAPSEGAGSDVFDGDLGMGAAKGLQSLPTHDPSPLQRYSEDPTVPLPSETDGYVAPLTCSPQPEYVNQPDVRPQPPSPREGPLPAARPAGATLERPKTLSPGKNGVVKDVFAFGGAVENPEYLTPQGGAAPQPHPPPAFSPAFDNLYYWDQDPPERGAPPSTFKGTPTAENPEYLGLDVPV

[3] = reduced viability of SK-BR-3 breast cancer cells – cell-based, 24 h, human, pilot screen (AID 572;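 active = viability at or below 10% of carrier control in both of two separate runs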;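 note: compound exposure lasted between 18 and 24 h rather than exactly 24 h; 100% = carrier-treated control wells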); settings: SK-BR-3 viability, CellTiter-Glo luminescence, at 10 µM, stronger effect = lower value
[4] = HUVEC growth inhibition – cell-based, human, primary screen (AID 575;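 active = viability at or below 30% in both replicate assays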;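 note: 100% = median of untreated cell wells with 0.1% DMSO on each plate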); settings: HUVEC proliferation, CellTiter-Glo luminescence, 72 h; at 10 µM; stronger effect = lower value
[5] = H69AR cell proliferation blockers – human, duplicate replicates, primary screen (AID 580;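 active = viability at or under a set limit in both replicates, limit being median viability minus 3 SD, cut at about 48% in these data, passing the limit was not always enough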;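 note: 100% = mean luminescence of untreated wells and 0% = no signal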); settings: H69AR lung tumor cells viability, ATP luminescence, 72 h; at 10 µM; stronger effect = lower value
[6] = MRP1 drug-resistance reversers in H69AR cells – cell-based, doxorubicin co-treatment, pilot screen (AID 601;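 active = viability loss from added drug above about 55%, and viability with drug at most 40%, in both replicates, limit read from the data, passing the limit was not always enough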); settings: CellTiter-Glo, 72 h, at 10 µM; for differential viability (reversal): stronger effect = higher value
[7] = yeast transport mutant growth inhibition pilot in 384-well plates, post-Golgi transport modulator project (AID 636; in the data active = inhibition above about 31%); settings: absorbance 615 nm, about 18 h, stronger effect = higher value
[8] = growth suppression of yeast trafficking mutant, preliminary HTS, modulators of trafficking downstream of Golgi apparatus project, 1536-format plate, OD 615 nm (AID 637; in the data active = inhibition above about 30%); settings: yeast transport mutant growth, absorbance 615 nm, 18 h; stronger effect = higher value
[9] = S. cerevisiae growth inhibition in permissive medium (OD615), pilot counter-assay for S. cerevisiae lifespan shortening project, permissive growth control (AID 705;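 active = growth inhibition above 25% in both replicates, a cutoff set 3 SD above the mean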); settings: OD615, 24 h, at 10 µM, stronger effect = higher value
[10] = S. cerevisiae growth inhibition in restrictive medium, OD615, pilot screen, restrictive growth control, yeast lifespan reduction project (AID 706;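 active = growth inhibition above a set limit, 3 SD over mean compound inhibition, in both replicates, cut at about 43% in these data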;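 note: modified DeaD lifespan yeast strain shifted to restrictive glucose medium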); settings: OD615, 48 h, at 10 µM, stronger effect = higher value
[11] = doxorubicin toxicity protection in MRP-1 cells – H69AR cells, CellTiter-Glo, duplicate, MRP-1 activator project, pilot screen (AID 807;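 active = viability increase at or above a cutoff of the median across tested compounds plus 3 SD, cut at about 8.5% in these data, passing the limit was not always enough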;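 note: compound pretreatment 18-22 h then 72 h combined with doxorubicin; 0% = doxorubicin alone and 100% = vehicle without doxorubicin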); settings: H69AR viability with doxorubicin, CellTiter-Glo luminescence; at 10 µM; stronger effect = higher value
[12] = viability of HCT116 without oncogenic beta-catenin – human colon tumor cells, pilot screen (AID 823;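 active = cell viability at or below a set limit in both duplicate runs, the limit being the all-compound median minus 4 SD, cut at about 23% in these data, passing the limit was not always enough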;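 note: 0% = wells killed by 20 µM Hyamine and 100% = untreated DMSO cell wells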); settings: HCT116 beta-catenin knockout viability, CellTiter-Glo, 60 h; at 10 µM; stronger effect = lower value
[13] = viability of PTEN-null HCT116 cells – cell-based, HCT116 clonal line, CellTiter-Glo, pilot screen (AID 824;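 active = viability at or below 27.92% in each of two runs, the all-compound median minus 4 SD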;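 note: 0% = 20 µM Hyamine control and 100% = vehicle cell control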); settings: HCT116 PTEN-deleted viability, 60 h, at 10 µM, stronger effect = lower value
[14] = RAM pathway blockade in budding yeast – dse1pr::URA3 reporter, 5-FOA selection, pilot screen (AID 869);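 note: 0% = DMSO wells with no growth and 100% = 10 µM 1-NA-PP1 with full growth; RAM network block rescues cells from 5-FOA so hits raise OD615 growth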; settings: S. cerevisiae dse1pr::URA3 5-FOA growth, OD615, 2 d; at 10 µM; stronger effect = higher value; strain carries analog-sensitive mutant Cbk1 kinase
[15] = RAM signaling pathway blockade in yeast – S. cerevisiae, Pdr1DBD-CYC8 efflux-inhibited sensitized strain, primary screen (AID 1298;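 active = RAM network inhibition above 8.4% in each of two replicates, 3 SD over the compound average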;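 note: 0% = DMSO untreated cells without growth and 100% = 10 µM 1-NA-PP1 full growth; higher means more yeast growth rescued from 5-FOA killing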); settings: S. cerevisiae cbk1-as DSE1-URA3 strain, 5-FOA growth OD615, 2 d; at 50 µM; stronger effect = higher value
[16] = H69AR cells + 2 uM doxorubicin, measured here: viability with 2 uM doxorubicin, stronger effect = lower value
[17] = H69AR cells, compound alone cytotoxicity

CCCN1CC23C=CC(O2)C(C(=O)O)C3C1=O (stereo not given)
99.7%: viability [6, 16]
inactive: Her2 level [2] 94% | viability [3] 81.5% | viability [4] 85.4% | viability [5] 98.1% | differential viability (reversal) ([6]; H69AR cells + 2 uM doxorubicin) -1.58% | inhibition [7] -3.87% | inhibition [8] 0.16% | growth inhibition [9] -2.17% | growth inhibition [10] 2.93% | viability increase [11] -0.49% | viability [12] 100% | viability [13] 101% | inhibition [14] 1.96% | RAM network inhibition [15] -1.04%
81.5%: viability [1]
98.1%: viability [6, 17]

CC(C)CNc1oc(-c2ccc(F)cc2)nc1C#N
108%: viability [1]
92.5%: viability [6, 16]
94.2%: viability [6, 17]
inactive: Her2 level [2] 110% | viability [3] 108% | viability [4] 103% | viability [5] 94.2% | differential viability (reversal) ([6]; H69AR cells + 2 uM doxorubicin) 1.69% | inhibition [7] -7.47% | inhibition [8] -4.1% | growth inhibition [9] -15.3% | growth inhibition [10] -11.5% | viability increase [11] 1.69% | viability [12] 101% | viability [13] 84.7% | inhibition [14] 0.19% | RAM network inhibition [15] 5.05%

CCOC(=O)C1CCN(c2c(NC3CCCc4ccccc43)c(=O)c2=O)CC1 (stereo not given)
87.2%: viability [6, 16]
87.7%: viability [6, 17]
82%: viability [1]
inactive: Her2 level [2] 106% | viability [3] 82% | viability [4] 106% | viability [5] 87.7% | differential viability (reversal) ([6]; H69AR cells + 2 uM doxorubicin) 0.54% | inhibition [7] 1.41% | inhibition [8] 0.67% | growth inhibition [9] 6.77% | growth inhibition [10] -3.4% | viability increase [11] -1.77% | viability [12] 102% | viability [13] 96.8% | inhibition [14] -0.155% | RAM network inhibition [15] 0%

CCCCOc1ccc(-c2ncc(Cl)cn2)cc1
84.8%: viability [6, 16]
inactive: Her2 level [2] 117% | viability [3] 110% | viability [4] 119% | viability [5] 93.9% | differential viability (reversal) ([6]; H69AR cells + 2 uM doxorubicin) 9.19% | inhibition [7] -4.94% | inhibition [8] 0.83% | growth inhibition [9] -14.9% | growth inhibition [10] -12.5% | viability increase [11] 3.52% | viability [12] 86.9% | viability [13] 96.8% | inhibition [14] 1.26% | RAM network inhibition [15] 3.37%
93.9%: viability [6, 17]
110%: viability [1]

COC(=O)CN(c1ccc(OC)cc1)S(=O)(=O)c1ccc(OC)c(OC)c1
88.1%: viability [6, 17]
89.5%: viability [1]
85.3%: viability [6, 16]
inactive: Her2 level [2] 91% | viability [3] 89.5% | viability [4] 96.5% | viability [5] 88.1% | differential viability (reversal) ([6]; H69AR cells + 2 uM doxorubicin) 2.77% | inhibition [7] -0.78% | inhibition [8] -2.3% | growth inhibition [9] -13.7% | growth inhibition [10] -17% | viability increase [11] -1.06% | viability [12] 98.5% | viability [13] 99.5% | inhibition [14] 1.75% | RAM network inhibition [15] 4.96%

COc1ccc(C2C(C(C)=O)=C(C)N=c3s/c(=C/c4ccc5c(c4)OCO5)c(=O)n32)cc1 (stereo not given)
94.4%: viability [6, 16]
85%: viability [1]
inactive: Her2 level [2] 97.5% | viability [3] 85% | viability [4] 91.7% | viability [5] 112% | differential viability (reversal) ([6]; H69AR cells + 2 uM doxorubicin) 17.7% | inhibition [7] -7.81% | inhibition [8] -3.49% | growth inhibition [9] -11.4% | growth inhibition [10] -17.4% | viability increase [11] 3.84% | viability [12] 90.1% | viability [13] 83.9% | inhibition [14] 0.93% | RAM network inhibition [15] -0.74%
112%: viability [6, 17]

Cn1c(=O)c2c(nc(SCCOc3ccc4ccc(=O)oc4c3)n2C)n(C)c1=O
inactive: Her2 level [2] 91.5% | viability [3] 98.5% | viability [4] 102% | viability [5] 104% | differential viability (reversal) ([6]; H69AR cells + 2 uM doxorubicin) 14.3% | inhibition [7] -2.93% | inhibition [8] -1.97% | growth inhibition [9] -4.61% | growth inhibition [10] 1.18% | viability increase [11] 1.22% | viability [12] 99% | viability [13] 103% | inhibition [14] 0.27% | RAM network inhibition [15] 2.41%
98.5%: viability [1]
104%: viability [6, 17]
89.6%: viability [6, 16]

CC(C)c1nnc(NC(=O)c2ccc(N3C(=O)CCC3=O)cc2)s1
92.5%: viability [6, 17]
inactive: Her2 level [2] 89.5% | viability [3] 91.5% | viability [4] 100% | viability [5] 92.5% | differential viability (reversal) ([6]; H69AR cells + 2 uM doxorubicin) -1.78% | inhibition [7] -3.33% | inhibition [8] -0.67% | growth inhibition [9] -2.77% | growth inhibition [10] -18.5% | viability increase [11] -4.79% | viability [12] 101% | viability [13] 95.3% | inhibition [14] 1.46% | RAM network inhibition [15] 3.77%
94.3%: viability [6, 16]
91.5%: viability [1]

CCC(C)NC(=O)C1c2cc(OC)c(OC)cc2C(=O)N(C)C1c1ccc(OC)cc1 (stereo not given)
inactive: Her2 level [2] 90% | viability [3] 96% | viability [4] 108% | viability [5] 108% | differential viability (reversal) ([6]; H69AR cells + 2 uM doxorubicin) 10.2% | inhibition [7] -8.77% | inhibition [8] -10.2% | growth inhibition [9] -5.75% | growth inhibition [10] -9.85% | viability increase [11] -1.38% | viability [12] 96% | viability [13] 95.3% | inhibition [14] 0.92% | RAM network inhibition [15] 0.81%
108%: viability [6, 17]
96%: viability [1]
97.6%: viability [6, 16]

CC(=O)Nc1ccc(S(=O)(=O)Nc2nc3c(s2)CCCC3)cc1
88%: viability [6, 16]
inactive: Her2 level [2] 103% | viability [3] 106% | viability [4] 106% | viability [5] 99.5% | differential viability (reversal) ([6]; H69AR cells + 2 uM doxorubicin) 11.5% | inhibition [7] -8.93% | inhibition [8] -9.52% | growth inhibition [9] 4.96% | growth inhibition [10] 12.8% | viability increase [11] -1.41% | viability [12] 95.1% | viability [13] 90.7% | inhibition [14] 1.9% | RAM network inhibition [15] 2.5%
99.5%: viability [6, 17]
106%: viability [1]
